This is part of a sample that, as a whole, favours compounds with a hit. Of some 83,000 tested, about 20% had one in any assay.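 Values shown are percent growth following 48 h exposure of cells in 96-well plates to a single concentration of compound; below 10 was considered active.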 A number with no mark means an inactive call. Activity calls are given as the source filed them.
Columns and labels:
Test in all cases: NCI-60 one-dose screen, 48 h (100 = growth as untreated, 0 = no growth, -100 = all killed)
Details in all cases: 10 µM unless noted
DU-145 prostate = tested on: DU-145 prostate
K-562 leukemia = tested on: K-562 leukemia
MALME-3M melanoma = tested on: MALME-3M melanoma
MDA-MB-231 breast = tested on: MDA-MB-231 breast
RXF 393 renal = tested on: RXF 393 renal
SF-268 CNS = tested on: SF-268 CNS
SF-295 CNS = tested on: SF-295 CNS
SF-539 CNS = tested on: SF-539 CNS
UACC-257 melanoma = tested on: UACC-257 melanoma
M14 melanoma = tested on: M14 melanoma
HCT-15 colon = tested on: HCT-15 colon
HT29 colon = tested on: HT29 colon
SNB-75 CNS = tested on: SNB-75 CNS
SNB-19 CNS = tested on: SNB-19 CNS
U251 CNS = tested on: U251 CNS
PC-3 prostate = tested on: PC-3 prostate
SK-MEL-5 melanoma = tested on: SK-MEL-5 melanoma
UACC-62 melanoma = tested on: UACC-62 melanoma
LOX IMVI melanoma = tested on: LOX IMVI melanoma
SK-MEL-28 melanoma = tested on: SK-MEL-28 melanoma

| Compound | growth (DU-145 prostate) | growth (K-562 leukemia) | growth (MALME-3M melanoma) | growth (MDA-MB-231 breast) | growth (RXF 393 renal) | growth (SF-268 CNS) | growth (SF-295 CNS) | growth (SF-539 CNS) | growth (UACC-257 melanoma) | growth (M14 melanoma) | growth (HCT-15 colon) | growth (HT29 colon) | growth (SNB-75 CNS) | growth (SNB-19 CNS) | growth (U251 CNS) | growth (PC-3 prostate) | growth (SK-MEL-5 melanoma) | growth (UACC-62 melanoma) | growth (LOX IMVI melanoma) | growth (SK-MEL-28 melanoma) |
| --- | --- | --- | --- | --- | --- | --- | --- | --- | --- | --- | --- | --- | --- | --- | --- | --- | --- | --- | --- | --- |
| CCCC1Cc2cc(-n3nc(C)c4c3CC(C)(C)CC4=O)cc(NC3CCC(O)CC3)c2C(=O)N1 (stereo not given) | 53.7% | 14.3% | 12.3% | -15.1% (active) | 65.3% | 65.3% | 21% | 34.4% | 37.1% | 33.7% | 26.1% | 11.6% | 66.6% | 50% | 41.5% | 42.8% | 40.7% | 6.33% (active) | 5.91% (active) | 31.5% |
| Clc1nc(N2CCC[N+]3(CC2)CC[N+]2(CCCNCC2)CC3)nc(N2CCC[N+]3(CC2)CC[N+]2(CCCNCC2)CC3)n1 (stereo not given) | 91% | 104% | 3.84% (active) | 86.5% | 100% | 76.8% | 104% | 87.5% | 81.3% | 103% | 83.2% | 54.9% | 123% | 112% | 91.7% | 101% | 102% | 96.8% | 98% | 92.2% |
| C#CCOc1ccc(C2=NN(CCCC)C3N=C(Cl)c4ncn(CCCC)c4N23)cc1OCC#C (stereo not given) | 94.1% | 71.2% | 107% | 91.7% | 76.1% | 90.1% | 88.4% | 101% | 85.7% | 92.2% | 88.9% | 96.9% | 83.3% | 94.6% | 79.6% | 63.6% | 89.7% | 69.6% | 85.8% | 93.6% |
| O=C(O)/C=C/c1cn(-c2ccccc2)nc1-c1ccc(F)cc1 | 115% | 100% | 105% | 95% | 113% | 83.7% | 87.7% | 92.6% | 80.7% | 90% | 101% | 107% | 87.9% | 92.2% | 96.2% | 84.4% | 93.9% | 88.3% | 95.2% | 104% |
| CC/C(=C(/c1ccc(Cl)cc1)c1ccc(OCCN(CC)CC)cc1)c1ccc(OC)cc1 | 74.4% | -18% (active) | 68.2% | 71.8% | 45% | 79.3% | 36.9% | 62.3% | 64.9% | 34.5% | 16.7% | -3.6% (active) | 97.2% | 69.5% | 33.5% | 33.9% | 46.1% | 72.8% | 42.3% | 56% |
| COc1ccc(/C=N\NC(=O)c2ccc3nc(-c4ccc(Cl)cc4)[nH]c3c2)cc1 | 79.3% | 31.9% | 6.53% (active) | 39.8% | 43.8% | 19.9% | -38.9% (active) | 42.6% | 54.4% | 26.2% | 57.5% | 21.9% | 91.9% | 24.2% | 7.96% (active) | -4.4% (active) | 33.7% | 30.9% | 0.882% (active) | 12.5% |
| NC(=O)[C@@H]1Cc2ccccc2CN1C(=O)c1ccc2c(c1)Cc1ccccc1-2 | 86% | 58.9% | 87.3% | 98.4% | 91.9% | 87.3% | 79.8% | 97.6% | 94.9% | 87.4% | 74.6% | 89.1% | 85.7% | 86.7% | 83% | 61.9% | 46.6% | -36.9% (active) | 90.8% | 116% |
| O=C(NS(=O)(=O)c1ccccc1)n1cc(-c2ccncc2)c(-c2cc(O)cc(Cl)c2)n1 | 112% | 78% | 15.3% | 90.4% | 112% | 108% | 110% | 86.5% | 70.8% | 32.1% | 95.9% | 98.4% | 82.6% | 115% | 104% | 95% | 98.9% | 39.3% | 92.8% | 67.6% |
| C=C1C(=O)O[C@H]2[C@H]1CC/C(CNC(=O)/C=C/c1cc(OC)c(OC)c(OC)c1)=C\CC[C@@]1(C)O[C@@H]21 | 7.86% (active) | -9.87% (active) | -36.6% (active) | 5.65% (active) | -88% (active) | 28.1% | 50.4% | -36% (active) | -26.1% (active) | -32.3% (active) | 1.96% (active) | -66.4% (active) | 46.9% | 46.9% | 25.9% | 37.1% | 20.6% | -36.3% (active) | -88% (active) | -32.7% (active) |
| O=C1/C(=C/c2ccc(-c3ccc(Cl)cc3)o2)SC(=S)N1CCc1ccc(O)cc1 | 29.1% | 26.1% | 76.7% | 75.6% | 70% | 31.2% | 104% | 70.9% | 42% | 38.2% | 67.5% | 25.2% | 25.8% | 87.2% | 22.2% | 53.2% | 94.5% | 50.5% | 75.1% | 93.6% |
| COc1ccc(CNc2ccc3nc(CCC4CCCCC4)[nH]c3c2)cc1 | 83.4% | 19.6% | 59.4% | 79.7% | 74.2% | 71.4% | 91% | 76.4% | 75.3% | 75.7% | 42% | 18.4% | 69.4% | 84% | 60.9% | 59.1% | 38% | 69.9% | 81.5% | 76.4% |
| COCCNC(=O)Cc1cc(-c2ccc(Cl)cc2)n(-c2ccccc2)c1C | 101% | 64.7% | 93.7% | 89.9% | 84.8% | 88.5% | 85.6% | 92.8% | 95.6% | 88.1% | 81.8% | 84.8% | 68.5% | 79.2% | 84.5% | 81% | 79.3% | 59.4% | 85.5% | 103% |
| N#CC1=C(N)Oc2c(ccc3ccccc23)C1c1cc2ccccc2n2nnnc12 (stereo not given) | 19.5% | 4.13% (active) | 53.4% | 32.9% | 11.4% | 26.3% | 10.7% | -8.31% (active) | 47.4% | 12.7% | 11.8% | 8.73% (active) | 8.82% (active) | 26.2% | 18.7% | 10.1% | 7.97% (active) | 25.4% | 24.5% | 39.3% |
| CCCCC#Cc1c(I)n(C2OC(CO[Si](C)(C)C(C)(C)C)C3OC(C)(C)OC32)c(=O)[nH]c1=O (stereo not given) | 74.1% | 36.3% | 60.6% | 79% | -56.4% (active) | 98.4% | 113% | 88.1% | 55.1% | 76% | 68.2% | 69.3% | 85.5% | 97.6% | 82.6% | 84.4% | 90.4% | 81% | 19.3% | 68.9% |
| COc1cccc(C(=O)Nc2cccc(NC(=O)c3ccccn3)c2)c1 | 109% | 90.5% | 94.4% | 105% | 115% | 96.9% | 91.6% | 104% | 109% | 87.9% | 90.7% | 93.1% | 90.3% | 108% | 109% | 98.3% | 97.3% | 96.3% | 95.2% | 97.5% |
